Results on 40 compounds are retold here after PubChem BioAssay AID1345085 (National Center for Advancing Translational Sciences (NCATS), 2018).

Records with an inconclusive call do not appear. Active and inactive are the calls of the source. Calls come from the whole dose curve; as a rule, active = well fitted cell-killing curve with a large enough effect; inconclusive = small, poorly fitted or top-dose-only effect, or effect the other way; inactive = no such curve, though single readings can be large or run the other way.
% is set by controls: 0 for no effect and ±100 for the full control effect; potency is the fitted concentration of half-maximal effect.

This assay deals with PA-1. As to the kind of experiment: Confirmatory qHTS for gynecologic anti-cancer compounds from libraries of approved drugs and bioactive compounds. Note: nearly all actives have a fitted effect of over 55% in size. As to conditions: gynecologic cancer cell panel viability, ATPlite luminescence, 48 h; series mostly up to 57.6 µM; activity change, negative = viability loss: at the top concentration. In outline: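 Viability is measured as ATP-dependent luciferase light using ATPlite, read 15 min after reagent addition at room temperature. Compounds, in DMSO, span 57.5 uM down to 0.977 nM over 11 threefold steps for 48 h.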
Regarding `COc1ccc(-c2nc3ccc(C4=NNC(=O)CC4C)cc3[nH]2)cc1` (stereo not given), the Potency is 21.7 µM (active).
The same measure, in the same setting: to `C=CC(=O)Nc1cccc(Oc2nc(Nc3ccc(N4CCN(C)CC4)cc3)ncc2Cl)c1` belongs 7.69 µM (active); to `CCCC(Nc1nc(-c2ccc(NC(=O)NCC)c(OC)c2)ncc1C)c1cccnc1` (stereo not given), 0.137 µM (active); to `NS(=O)(=O)OC[C@@H]1C[C@@H](n2ccc3c(N[C@H]4CCc5ccccc54)ncnc32)C[C@@H]1O`, 0.685 µM (active).
On to `CCCCc1nc2cc(/C=C/C(=O)NO)ccc2n1CCN(CC)CC`, for which the Potency is 0.385 µM (active).
Consider `Cc1[nH]c2ccccc2c1CCNCc1ccc(/C=C/C(=O)NO)cc1`, for which the Potency was 0.122 µM (active).
Same read-out and setting: to `CC(=O)OC12COC1CC(O)C1(C)C(=O)C(O)C3=C(C)C(OC(=O)C(O)C(NC(=O)OC(C)(C)C)c4ccccc4)CC(O)(C(OC(=O)c4ccccc4)C21)C3(C)C` (stereo not given) belongs 0.0077 µM (active).
The same measure, in the same setting: to `COc1cc(N2CCC(N)CC2)ccc1Nc1ncc(Cl)c(-c2c[nH]c3ccccc23)n1` belongs 19.3 µM (active).
For `CCN1C[C@H](C)n2c(c(O)c3c(=O)n(Cc4ccc(F)c(Cl)c4)nc(C(=O)NC)c32)C1=O`, the “activity change, negative = viability loss” value was 33.3% (inactive).
Consider `NCCOc1cc(C(=O)Nc2cc(OCCN)c3ccccc3n2)nc(C(=O)Nc2cc(OCCN)c3ccccc3n2)c1`, for which the Potency is 19.3 µM (active).
For `CCCCc1oc2ccccc2c1C(=O)c1cc(I)c(OCCN(CC)CC)c(I)c1`, the Potency was 39.8 µM (active).
For `CO[C@@]12[C@H](COC(N)=O)C3=C(C(=O)C(C)=C(N)C3=O)N1C[C@@H]1N[C@@H]12`, the “activity change, negative = viability loss” value is 12.8% (inactive).
As for `CNC(=O)c1ccccc1Sc1ccc2c(/C=C/c3ccccn3)n[nH]c2c1`, the Potency was 4.32 µM (active).
On to `O=C(NOCC1CC1)c1ccc(F)c(F)c1Nc1ccc(I)cc1Cl`, for which the Potency was 8.63 µM (active).
Consider `Nc1nc(=S)c2[nH]cnc2[nH]1`, for which the Potency was 6.85 µM (active).
Same read-out and setting: to `Nc1ccn([C@@H]2O[C@H](CO)[C@@H](O)C2(F)F)c(=O)n1` belongs 0.0611 µM (active).
Turning to `CN1C(=O)C(Cc2c[nH]c3ccccc23)NC1=S` (stereo not given), the “activity change, negative = viability loss” value was 11% [at 19.5 µM] (inactive).
Regarding `O=C(c1ccc(F)c(F)c1Nc1ccc(I)cc1F)N1CC(O)([C@@H]2CCCCN2)C1`, the Potency was 15.3 µM (active).
Consider `CN(C[C@@H]1COCCO1)S(=O)(=O)Nc1ccc2ccc3ncc(-c4cnn(C)c4)cc3c(=O)c2c1`, for which the Potency was 17.2 µM (active).
On the same count and under the same terms, to `CC[C@@]1(O)C(=O)OCc2c1cc1n(c2=O)Cc2cc3c(CN(C)C)c(O)ccc3nc2-1` belongs 0.273 µM (active); to `Cc1cc(Nc2nc(N[C@@H](C)c3ncc(F)cn3)ncc2Cl)n[nH]1`, 3.85 µM (active).
On to `CC(C)C[C@H](NC(=O)[C@H](CCc1ccccc1)NC(=O)CN1CCOCC1)C(=O)N[C@@H](Cc1ccccc1)C(=O)N[C@@H](CC(C)C)C(=O)[C@@]1(C)CO1`, for which the Potency is 2.43 µM (active).
`NC(=O)Nc1cc(-c2cccc(F)c2)sc1C(=O)NC1CCCNC1` (stereo not given): the Potency was 1.72 µM (active).
For `O=C(CCCCCCC(=O)Nc1ccccc1)NO`, the Potency is 1.37 µM (active).
As for `COc1cc(N2CCC(N3CCN(C)CC3)CC2)ccc1Nc1ncc(Cl)c(Nc2ccccc2S(=O)(=O)C(C)C)n1`, the Potency was 3.43 µM (active).
As to `Cn1cc(-c2ccc3ncc(Cc4ccc5ncccc5c4)n3n2)cn1`, the “activity change, negative = viability loss” value is 6.59% (inactive).
As to `CC(C)n1nc(-c2cc3cc(O)ccc3[nH]2)c2c(N)ncnc21`, the Potency is 13.7 µM (active).
`CN(C)CC/C=C1\c2ccccc2COc2ccccc21`: the “activity change, negative = viability loss” value was 6.3% (inactive).
`CN(NC(=O)CC(=O)NN(C)C(=S)c1ccccc1)C(=S)c1ccccc1`: the Potency is 0.0544 µM (active).
As for `CCc1nc(C(N)=O)c(Nc2ccc(N3CCC(N4CCN(C)CC4)CC3)c(OC)c2)nc1NC1CCOCC1`, the Potency is 1.06 µM (active).
On to `C[C@]12CCC(=O)C=C1CC[C@@H]1[C@@H]2[C@@H](O)C[C@@]2(C)[C@H]1CC[C@]2(O)C(=O)CO`, for which the Potency is 21.7 µM (active).
Regarding `Cc1cnc(Nc2cccc(CN3CCOCC3)c2)nc1Nc1cccc(S(=O)(=O)NC(C)(C)C)c1`, the Potency is 3.85 µM (active).
The same measure, in the same setting: to `CC(C)(C(=O)NCC(F)(F)C(F)(F)F)C(=O)NC1C(=O)Nc2ccccc2-c2ccccc21` (stereo not given) belongs 9.68 µM (active); to `CC[C@@]1(O)C(=O)OCc2c1cc1n(c2=O)Cc2cc3cc(O)ccc3nc2-1`, 0.109 µM (active); to `CCS(=O)(=O)c1cccc(-c2cc(C(=O)NC3CCN(C)CC3)c(C)c3[nH]c4ncc(C)cc4c23)c1`, 1.06 µM (active).
On to `Cc1cc(C2CCCCC2)n(O)c(=O)c1`, for which the Potency is 3.53 µM (active).
Still for that read-out and setting: to `Nc1cccc(-c2cc3c(Oc4cccc(O)c4)ncnc3[nH]2)c1` belongs 9.68 µM (active); to `O=C(Nc1cn[nH]c1-c1nc2ccc(CN3CCOCC3)cc2[nH]1)NC1CC1`, 3.85 µM (active).
In the case of `O=c1[nH]c(=O)n([C@H]2C[C@H](O)[C@@H](CO)O2)cc1F`, the Potency was 0.109 µM (active).
On to `Cc1ccc(C(=O)Nc2cccc(C(F)(F)F)c2)cc1-c1ccc2nc(NCCN3CCOCC3)ncc2c1`, for which the Potency was 17.2 µM (active).
